Test results: the supplement of paper PMC8371130
Counter-ions that a name gives are not always drawn.

Tested on: HL-1
Assay: relative cell viability (CellTiter-Glo) vs DMSO control (% of DMSO control); higher = more viable cells
Outline: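 Compounds at 40, 200, 1000 or 5000 nM in 0.01% DMSO were added to HL-1 mouse atrial cardiomyocytes plated at 1000 cells per well in 384-well plates. The next day, cells were exposed to 1% O2 for 48 h and then reoxygenated for 24 h, or left in normoxia for the same time. Viability was read with CellTiter-Glo luminescence and normalised to vehicle-treated controls.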

[1] = oxygen condition: hypoxia 48 h (1% O2) + reoxygenation 24 h, 40 nM
[2] = oxygen condition: hypoxia 48 h (1% O2) + reoxygenation 24 h, 200 nM
[3] = oxygen condition: hypoxia 48 h (1% O2) + reoxygenation 24 h, 1000 nM
[4] = oxygen condition: hypoxia 48 h (1% O2) + reoxygenation 24 h, 5000 nM
[5] = oxygen condition: normoxia 72 h, 40 nM
[6] = oxygen condition: normoxia 72 h, 200 nM
[7] = oxygen condition: normoxia 72 h, 1000 nM
[8] = oxygen condition: normoxia 72 h, 5000 nM

Row | SMILES | relative cell viability [1] | relative cell viability [2] | relative cell viability [3] | relative cell viability [4] | relative cell viability [5] | relative cell viability [6] | relative cell viability [7] | relative cell viability [8]
1 | COc1ccc(CC2c3cc(OC)c(OC)cc3CC[N+]2(C)CCC(=O)OCCCCCOC(=O)CC[N+]2(C)CCc3cc(OC)c(OC)cc3C2Cc2ccc(OC)c(OC)c2)cc1OC (stereo not given) [Atracurium besylate] | 104 | 96.7 | 91.2 | 23.1 | 101 | 93.3 | 95.7 | 18.9
2 | O=S(=O)(O)c1cc(O)ccc1O [Ethamsylate] | 105 | 101 | 105 | 109 | 96.6 | 101 | 96.8 | 107
3 | CCCCNc1cc(C(=O)O)cc(S(N)(=O)=O)c1Oc1ccccc1 [Bumetanide] | 102 | 108 | 110 | 113 | 105 | 96.8 | 112 | 118
4 | O=C1NC(=O)C(c2ccccc2)(c2ccccc2)N1 [Phenytoin] | 98.3 | 97.9 | 98.1 | 103 | 95.4 | 61.2 | 93.3 | 99.4
5 | O=NO [Sodium nitrite] | 109 | 110 | 116 | 122 | 109 | 116 | 107 | 114
6 | COc1cc2nc(N3CCN(C(=O)c4ccco4)CC3)nc(N)c2cc1OC [Prazosin HCl] | 102 | 101 | 109 | 109 | 101 | 100 | 106 | 109
7 | CN1CCN(CCCN2c3ccccc3Sc3ccc(C(F)(F)F)cc32)CC1 [Trifluoperazine 2HCl] | 102 | 103 | 105 | 114 | 107 | 106 | 103 | 112
8 | CCCCNC(=O)NS(=O)(=O)c1ccc(C)cc1 [Tolbutamide] | 99 | 99.7 | 101 | 113 | 103 | 102 | 102 | 110
9 | CCOC(=O)[C@H](CCc1ccccc1)N[C@H]1CS[C@H](c2cccs2)CN(CC(=O)O)C1=O [Temocapril HCl] | 102 | 102 | 104 | 112 | 104 | 77.1 | 102 | 110
10 | CCOC(=O)[C@H](CCc1ccccc1)N[C@H]1CCCN2CCC[C@@H](C(=O)O)N2C1=O [Cilazapril monohydrate] | 97.6 | 97.3 | 94.1 | 113 | 105 | 106 | 98.7 | 115
11 | N#Cc1ccc(C(c2ccc(C#N)cc2)n2cncn2)cc1 [Letrozole] | 103 | 105 | 109 | 104 | 107 | 110 | 105 | 110
12 | CC(C)NCC(O)COc1ccc(COCCOC(C)C)cc1 (stereo not given) [Bisoprolol] | 93.2 | 103 | 87.2 | 101 | 90.8 | 101 | 85.4 | 108
13 | COC(=O)C1=C(C#N)NC(C)=C(C(=O)OC(C)C)C1c1cccc([N+](=O)[O-])c1 (stereo not given) [Nilvadipine] | 107 | 105 | 96.3 | 98.7 | 98.3 | 98.1 | 102 | 108
14 | CC1=C(CC(=O)O)c2cc(F)ccc2/C1=C\c1ccc([S+](C)[O-])cc1 (stereo not given) [Sulindac] | 104 | 105 | 106 | 61.2 | 103 | 101 | 108 | 113
15 | Clc1ccccc1CN1CCc2sccc2C1 [Ticlopidine HCl] | 96.8 | 94.8 | 97 | 103 | 94.9 | 97.1 | 95.5 | 108
16 | CC(=O)OCC(=O)[C@H]1CC[C@H]2[C@@H]3CCC4=CC(=O)CC[C@]4(C)[C@H]3CC[C@]12C [Deoxycorticosterone acetate] | 103 | 99.4 | 101 | 108 | 95.4 | 103 | 102 | 107
17 | CN(C)[C@@H](CCOc1cccc2ccccc12)c1ccccc1 [Dapoxetine hydrochloride] | 96.3 | 102 | 99.8 | 89.2 | 101 | 103 | 104 | 76.3
18 | O=C1[C@@H]2[C@H]3CC[C@H](C3)[C@@H]2C(=O)N1C[C@@H]1CCCC[C@H]1CN1CCN(c2nsc3ccccc23)CC1 [Lurasidone HCl] | 96.8 | 101 | 100 | 99.9 | 101 | 104 | 102 | 102
19 | O=C(CCCN1CC=C(n2c(=O)[nH]c3ccccc32)CC1)c1ccc(F)cc1 [Droperidol] | 94.9 | 102 | 105 | 103 | 97.3 | 97 | 93.9 | 106
20 | O=C(O)Cc1ccccc1Nc1c(Cl)cccc1Cl [Diclofenac Diethylamine] | 103 | 107 | 105 | 113 | 110 | 115 | 120 | 113
21 | CC(=O)OCC(CCn1cnc2cnc(N)nc21)COC(C)=O [Famciclovir] | 101 | 104 | 100 | 113 | 106 | 106 | 105 | 121
22 | CCOC(=O)[C@H](CCc1ccccc1)N[C@@H](C)C(=O)N1CCC[C@H]1C(=O)O [Enalapril maleate] | 101 | 101 | 103 | 105 | 98.5 | 103 | 99.2 | 99
23 | CCOCC(O)COc1ccc(NC(=O)CC[S+](C)C)cc1 (stereo not given) [Suplatast tosylate] | 106 | 103 | 99.4 | 107 | 101 | 101 | 108 | 120

Row | SMILES | relative cell viability [1] | relative cell viability [2] | relative cell viability [3] | relative cell viability [4] | relative cell viability [5] | relative cell viability [6] | relative cell viability [7] | relative cell viability [8]
24 | CCOC(=O)C1=C(COCCN)NC(C)=C(C(=O)OC)C1c1ccccc1Cl (stereo not given) [Amlodipine] | 102 | 101 | 113 | 100 | 107 | 107 | 93.2 | 106
25 | CCOC(=O)[C@H](CCc1ccccc1)N[C@@H](C)C(=O)N1C(=O)N(C)C[C@H]1C(=O)O [Imidapril] | 111 | 103 | 99.3 | 115 | 110 | 103 | 104 | 113
26 | CC(=O)OCC(=O)[C@@]12N=C(C)O[C@@H]1C[C@H]1[C@@H]3CCC4=CC(=O)C=C[C@]4(C)[C@H]3[C@@H](O)C[C@@]12C [Deflazacort] | 90.6 | 90.3 | 97.1 | 77.3 | 89.6 | 92.4 | 95.6 | 99.2
27 | C[C@]12CC[C@@H]3c4ccc(O)cc4CC[C@H]3[C@@H]1C[C@@H](O)[C@@H]2O [Estriol] | 101 | 99.3 | 95.4 | 103 | 105 | 101 | 99.8 | 104
28 | Cc1cccc(N(C)C(=S)Oc2ccc3ccccc3c2)c1 [Tolnaftate] | 91.4 | 102 | 100 | 105 | 102 | 101 | 105 | 103
29 | Cc1ccc(NC(=O)c2ccc(CN3CCN(C)CC3)cc2)cc1Nc1nccc(-c2cccnc2)n1 [Imatinib] | 101 | 101 | 110 | 107 | 105 | 100 | 98.6 | 111
30 | CC(=O)O[C@H]1C[C@@H]2CC[C@@H]3[C@H](CC[C@@]4(C)[C@H]3C[C@H]([N+]3(C)CCCCC3)[C@@H]4OC(C)=O)[C@@]2(C)C[C@@H]1N1CCCCC1 [Vecuronium Bromide] | 112 | 118 | 114 | 119 | 112 | 115 | 122 | 124
31 | COc1ccc(CN2CCN(C(c3ccc(F)cc3)c3ccc(F)cc3)CC2)c(OC)c1OC [Lomerizine HCl] | 96.9 | 105 | 108 | 106 | 68.3 | 102 | 106 | 108
32 | CC(C)NCC(O)COc1ccc(CCOCC2CC2)cc1 (stereo not given) [Betaxolol] | 99.8 | 98.5 | 100 | 101 | 96.4 | 100 | 99.6 | 108
33 | CC1CC(OC(=O)C(O)c2ccccc2)CC(C)(C)C1 (stereo not given) [Cyclandelate] | 104 | 106 | 106 | 118 | 103 | 108 | 110 | 115
34 | COc1cc2/c(=N/c3ccc(Br)cc3F)nc[nH]c2cc1OCC1CCN(C)CC1 [Vandetanib] | 110 | 115 | 115 | 102 | 113 | 112 | 116 | 102
35 | CCOC(=O)[C@H](CCc1ccccc1)N[C@H]1CCc2ccccc2N(CC(=O)O)C1=O [Benazepril hydrochloride] | 102 | 102 | 103 | 109 | 101 | 109 | 108 | 109
36 | CN1CCN(C2=Nc3cc(Cl)ccc3Nc3ccccc32)CC1 [Clozapine] | 105 | 104 | 105 | 99.9 | 96 | 108 | 113 | 102
37 | OCCOCCN1CCN(C2=Nc3ccccc3Sc3ccccc32)CC1 [Quetiapine fumarate] | 98.9 | 104 | 106 | 104 | 103 | 106 | 108 | 108
38 | O=C1O[C@H]([C@@H](O)CO)C([O-])=C1O.[Na+] [Sodium ascorbate] | 99.7 | 101 | 106 | 117 | 98.8 | 103 | 102 | 114
39 | O=C(O)c1ccc(NC(=O)[C@H](Cc2ccc(O)cc2)NC(=O)c2ccccc2)cc1 [Bentiromide] | 104 | 104 | 101 | 102 | 103 | 106 | 99.5 | 111
40 | OCCN(CCO)c1nc(N2CCCCC2)c2nc(N(CCO)CCO)nc(N3CCCCC3)c2n1 [Dipyridamole] | 102 | 107 | 93.7 | 108 | 108 | 98.7 | 98 | 113
41 | N[C@@H](CSCCCO)C(=O)O [Fudosteine] | 105 | 105 | 109 | 111 | 106 | 109 | 104 | 115
42 | C[N+](C)(C)CC(O)CC(=O)[O-] (racemic) [DL-Carnitine hydrochloride] | 100 | 95.2 | 97.2 | 107 | 104 | 102 | 103 | 91.5
43 | CC(COc1ccccc1)N(CCCl)Cc1ccccc1 (stereo not given) [Phenoxybenzamine HCl] | 101 | 97.6 | 93.1 | 95.4 | 101 | 101 | 91.5 | 107
44 | CN(c1nccc(=O)[nH]1)C1CCN(c2nc3ccccc3n2Cc2ccc(F)cc2)CC1 [Mizolastine] | 97.1 | 98.1 | 101 | 108 | 97.3 | 94.6 | 101 | 107
45 | CC1=CC(=O)c2ccccc2C1=O [Menadione] | 100 | 98.2 | 102 | 109 | 101 | 104 | 101 | 106
